Test results reported in the supplement of paper PMC10338343.
± gives the standard deviation. Over roughly 8,200 sequences, “pre-steady-state target cleavage rate” has its median near 0.024; the highest 2% begin near 1.3. The sample holds the highest values, similar sequences and a random draw of the others, so the mix is not that of the screen.

System: MIWI (PIWIL1) piRISC loaded with L1MC piRNA (30 nt)
Assay: pre-steady-state target cleavage rate (min^-1); MIWI and MILI are mouse PIWI proteins and EfPiwi is from a freshwater sponge; tags in brackets are library labels; higher = faster piRNA-guided slicing of the target
Conditions: guide: L1MC piRNA 5'p-UAACUAAAUACUAUGCAAGCUGUAGGUCCU
Procedure: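 Cleave-'n-Seq: a library of target RNAs (target site embedded in constant flanks, ACAGCATTCCGCGTTAGTGATATCCG... 5' flank; DNA-blocked outside the site) at 0.1 nM was incubated with 1 nM active mouse MILI or MIWI piRISC (synthetic 5'-monophosphorylated piRNA guide) with or without 500 nM mouse GTSF1 at 33 °C for 1 min to 16 h. Uncleaved targets were sequenced and normalised to non-target controls, and the pooled three trials were fitted to a burst-and-steady-state model to give the pre-steady-state cleavage rate (min^-1; k3 is constrained to at most 1e-4). Sequence is the target site only; target names encode pairing extent (gX:gY) and contiguous / 1-mismatch / 2-mismatch / bulge geometry. Fits with R² ≤ 0 are excluded.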

[1] = auxiliary factor: 500 nM mouse GTSF1
[2] = auxiliary factor: none (no GTSF1)

Sequence	pre-steady-state target cleavage rate [1]	pre-steady-state target cleavage rate [2]
UCCUGGAUGUGCUUGGAUACUAUUUAGUUA	0.031 ± 0.011	0.0033 ± 0.0029
UGGACCUACAGCUUGCAAUGUAUUUACAAA	0.0217 ± 0.0068	
UCCUCCUACAGCUUGCAUAGUAUAAUGUUA	0.346 ± 0.027	0.0146 ± 0.0024
UGGACCUACAGCUAUGCAUAGUAUUUAGUUA	1.24 ± 0.11	0.0371 ± 0.0083
UCGACCUACGCUUGCAUAGUAUUUAGUUA	1.45 ± 0.052	0.0463 ± 0.0093
UCCUCCUACAGCUUGCAUACUAUUUAGAUA	0.0831 ± 0.015	0.0075 ± 0.0022
UGGACCAACAGCAUGCAUAGUAUUUAGUUA	1.24 ± 0.046	0.0449 ± 0.01
UGCACCUACUGCUUGCAUAGUAUUUAGUUA	1.16 ± 0.097	0.0725 ± 0.014
UGCUCCUACAGCUUGCAUAGUAUUUAGAAA	0.429 ± 0.033	0.00714 ± 0.0022
AGGACCUACACGCUUGCAUAGUAUUUAGUUA	1.1 ± 0.065	0.0703 ± 0.01
UCCUCCUACAGCUUGCUUAGUAUAUAGUUA	0.617 ± 0.034	0.0104 ± 0.0032
UCGACCUACAGCUUGGUUAGUAUUUAGUAA	0.72 ± 0.061	0.00525 ± 0.002
UCCUGGAACUCCUUGCAUAGUAUUUAGUUA	0.46 ± 0.048	0.00821 ± 0.0033
UCCUCCUACAGCUUGCAUAGUAUUUAGUUU [g2:g26:cont:t1U]	1.29 ± 0.04	0.0826 ± 0.02
UCCUCGAACAGCUUGCAUAGUAUUUAGUAA	0.982 ± 0.042	0.0424 ± 0.008
UCCUGGAUGUGCUAGCAUAGAAUUUAGUUA	0.00695 ± 0.0028	
UCCUGGUACAGCUUGCAUAGUAAUUAGAUA	0.209 ± 0.042	0.00778 ± 0.0021
UCGACCUACACCUUGCAUAGAAUUUAGUUA	0.395 ± 0.07	0.0128 ± 0.0024
UCCUGGAUGUGCUUGCAUAGUAAUUUGUUA	0.0171 ± 0.0079	0.00536 ± 0.0029
UCGACCUACAGCGUUGCAUAGUAUUUAGUUA	1.21 ± 0.073	0.0561 ± 0.01
UCGACCUACAGCUUGCAAAGUAUUUACAAA	0.33 ± 0.035	0.00465 ± 0.002
UCCUCCUACAGCUUGCAUAGUAAUUAGUAA	0.347 ± 0.039	0.0074 ± 0.0022
UGGAGCUACAGCAUGCAUAGUAUUUAGUUA	1.14 ± 0.042	0.0429 ± 0.0078
UCCUGGAUCUGCUUGCAUUGUAUUUAGUUA	0.228 ± 0.037	0.0147 ± 0.0049
AGGACCUACAGCUAGCAUAGUAUUUAGUAA	0.836 ± 0.073	0.0193 ± 0.0066
UGCACCUACAGCUUGCAUAGUAUUUACUUA	0.46 ± 0.056	0.0724 ± 0.017

Sequence	pre-steady-state target cleavage rate [1]	pre-steady-state target cleavage rate [2]
AGGACCUACAGCUUGCAUAGUAUAUAGUAA	0.493 ± 0.058	0.0216 ± 0.0048
UCCUGGUACACCUAGCAUAGUAUUUAGUUA	0.278 ± 0.063	0.00414 ± 0.0028
UCCACCUGCAGCUUGCAUAGUAUUUAGUUA	1.15 ± 0.13	0.0541 ± 0.011
UCCUGGAACAGCUACCAUAGUAUUUAGUAA	0.0979 ± 0.017	
AGCACCUACAGCUUGCAUAGUAUUUAGUAA	0.974 ± 0.12	0.197 ± 0.062
UCCACCUACAGCUUGCUUAGUAUUUAGAAA	0.226 ± 0.037	
UCCUGCUACAGCUUGCAUACAAUUUAGUAA	0.0165 ± 0.008	
UCCUGGUACAGCUUGCAUAGUUAAUAGAAA	0.023 ± 0.0089	
UCCUGGAUGAGAUUGCAUAGUAUUUAGUUA	0.117 ± 0.011	0.00369 ± 0.0027
UGGAGGAACAGCUUGCAUAGUAUUUAGAAA	0.364 ± 0.037	0.00934 ± 0.004
AGGACCUCACAGCUUGCAUAGUAUUUAGUUA	1.28 ± 0.064	0.102 ± 0.017
UCGACCUACAGCUUGCAUAUUAUUUAGUUA	1.5 ± 0.072	0.0515 ± 0.013
UCCUCCUACAGCUUGCAUAGUAUUGUAGUUA	0.282 ± 0.054	0.00959 ± 0.0038
UCCUGGAUCAGCUUGCAUAGUAUUUAGUUG [g2:g22:cont:t1G]	1.05 ± 0.12	0.0362 ± 0.0084
UCCUCCUACAGCUUACAUAGUAUUUAGUUA	1.14 ± 0.031	0.0275 ± 0.0041
UCCUGGAACUGCAUGCAUAGUAUUUAGUUA	0.442 ± 0.035	0.00687 ± 0.0019
UCCUGGAUGAGCUUGCAUAGUAUUCUAGUUA	0.28 ± 0.036	0.0103 ± 0.0031
UCCUGGAACAGCUUGCAUAGUAAUUACAAA	0.129 ± 0.038	
UCCUGCUACAGCUUGCAUAGUAUUUAGUUA [g2:g25:cont:t1A]	0.864 ± 0.042	0.0585 ± 0.01
UCCUGGUACACCUUGCAUAGUAUUUUGUUA	0.436 ± 0.1	0.00901 ± 0.0027
UGGACCUACACGAUGCAUAGUAUUUAGAAA	0.122 ± 0.016	
UCCUGCUACAGCUUGCUAUAGUAUUUAGUUA	0.0317 ± 0.011	
UGGAGCUACAGCUUCCAUAGUAUUUAGUUA	0.275 ± 0.047	0.00584 ± 0.0013
UGCACCUACAGCUUGCAAAGUAUUUAGUUA	1.23 ± 0.08	0.0409 ± 0.0074
UCCUGGAUGAGCUUGCAUGGUAUUUAGUUA	0.743 ± 0.043	0.0817 ± 0.02
UGCACCUACAGCUUGCUUAGUAUUUAGUUA	1.25 ± 0.092	0.031 ± 0.0064

Sequence	pre-steady-state target cleavage rate [1]	pre-steady-state target cleavage rate [2]
UCCUCCUACAGCUUGCAUAGUAUUUAGUUC [g2:g26:cont:t1C]	1.09 ± 0.039	0.0511 ± 0.011
UGGACCUACAGCUUGCAUGGUAUUUAGUUA	1.38 ± 0.079	0.0478 ± 0.01
UCGAGCUACACCUUGCAUAGUAUUUAGUUA	1.01 ± 0.046	0.0524 ± 0.0089
UGGACCUACAGCUUGCAUAGUAUUUAGUUA [g2:g29:cont:t1A]	1.61 ± 0.09	0.0718 ± 0.013
UCCUGGAUGUGCUUGACAUAGUAUUUAGUUA	0.0551 ± 0.0082	
UCCUGGAACAGCUUGGAUAGUAUUUACUUA	0.0518 ± 0.0087	0.0182 ± 0.0036
AGGAGCUACAGCAUGCAUAGUAUUUAGUUA	1.37 ± 0.058	0.0574 ± 0.01
UGGACCUACAGCUUGCAUAGUAUUUAGUUU [g2:g29:cont:t1U]	1.62 ± 0.082	0.0974 ± 0.02
UCCUGGUAGACCUUGCAUAGUAUUUAGUUA	0.46 ± 0.042	0.00968 ± 0.0029
UCCUGGAUCAGCUUGCAUAGUAUUUAGUUUA	1.64 ± 0.071	0.0415 ± 0.011
AGGACCUACAGCUUGGAUAGUAUUUUGUUA	1.05 ± 0.077	0.0416 ± 0.0083
UCCUGGAACAGCUUGCAGUAGUAUUUAGUUA	0.00503 ± 0.0043	
UGGACCUACAGCUGUGCAUAGUAUUUAGUUA	1.28 ± 0.11	0.0389 ± 0.0098
UCCUGGAACAGCUUGGAUAGUAUUUUGUUA	0.745 ± 0.075	0.0289 ± 0.0047
ACGACCUACAGCUUGCAUAGUAUUUUCAAA	0.618 ± 0.067	0.00505 ± 0.004
UCCUGCUACAGCAUGGAUAGUAUUUAGUUA	1.13 ± 0.15	0.015 ± 0.0025
AGGACCUACAGCUUGCAUAGUAAAAACAAA	0.268 ± 0.068	
UGGACCCACAGCUUGCAUAGUAUUUAGUUA	1.43 ± 0.091	0.0699 ± 0.011
UCGGCCUACAGCUUGCAUAGUAUUUAGUUA	1.21 ± 0.05	0.0767 ± 0.015
UCCUGGAUCAGCUUGGAUAGUAUUAAGUUA	0.258 ± 0.033	0.0129 ± 0.0046
ACCUCCUACAGCUUGCAUAGUAUUUAGUAA	0.85 ± 0.046	0.0351 ± 0.0072
UGGAGCUAGAGCUUGCAUAGUAUUUAGUUA	0.707 ± 0.048	0.0402 ± 0.0068
UCGAGGUACAGCUUGCAUAGUAUUUUCAAA	0.278 ± 0.038	0.00215 ± 0.0021
UCCAGCCUACAGCUUGCAUAGUAUUUAGUUA	1.32 ± 0.062	0.0623 ± 0.0092
